# ± gives the standard deviation of the averaged measurements.
# B1: Smn (protein)
# chain: MSDETNAAVWDDSLLVKTYDESVGLAREALARRLADSTNKREEENAAAAEEEAGEISATGGATSPEPVSFKVGDYARATYVDGVDYEGAVVSINEEKGTCVLRYLGYENEQEVLLVDLLPSWGKRVRREQFLIAKKDEDEQLSRPKASAGSHSKTPKSSRRSRISGGLVMPPMPPVPPMIVGQGDGAEQDFVAMLTAWYMSGYYTGLYQGKKEASTTSGKKKTPKK
# B2: Hn (protein)
# chain: MYQRQVSFDKPTRVEDSAYIVEGVDIKEARNTCLLFSPKDSSLSSGALANILAIFKKHDINLVHIESRSSLRVPGYEFFVEADGKSGALGKAIEDVKEQCSYFNIISRDYKDNATAVPWFPRRIRDLDRFANQILSYGSELDADHPGFTDPEYRKRRKYFADIAYNYKHGEPLPHVDYTKEEIETWGIIFRNLTKLYKTHACREYNHVFPLLVDNCGFREDNIPQLEDVSNFLRDCTGFTLRPVAGLLSSRDFLAGLAFRVFHSTQYIRHPSKPMYTPEPDVCHELMGHVPLFADPAFAQFSQEIGLASLGAPDDYIEKLSTIFWFTVEYGVCRQEGELKAYGAGLLSSYGELEYCLTDKPQLKDFEPEVTGVTKYPITQFQPLYYVADSFETAKEKTIKFANSIPRPFGVRYNAYTQSVEVLDSKPQISNLMDNINSEFQILQNAVAKLRV
# B3: sigmar (protein)
# chain: MADNVFKSHDIGLRAQKKILSRMATKNIAKTFIDGTTASLLDNLYRLCKMHTGNKAKAEKLIKNIIKIVIKIGVLHRNNQFSDEELQKAELFKRKFQNTQLSIISFYEVDFTFDLPYLQKSIAESQVALKSIVQPHLTEKSLGRIDEVFDFFGEEALLETAFRPDSPYREVMGKIVADINAAMETGDI
# B4: fog (protein)
# chain: MSPPNCLLAVLALTVFIGANNALPITSRPIEGNVQRMVWEDWVNLDPEQRNLTKEKKITAKSIFTLPFRHCPQGHTLFNQLCIPQSNIDPTDLVKQELILAGGSNGSPPPPPIGDYDYGDDEESEEIVYDLSVIPTAMQDGLPPSVGTGDQALPSEDAPLKFNIFEKKFPTGTGEHEEMPLPPDMAAATYAKNISTTPETSTSITPTSTTTFAVPSVPSGEASNRIPGGVDLLAAPSDAFSTSTTLSMPTSNTTTTSNKDIGQVESIVLPADQEHDGLVHLVTSSLSDNDSDDSSTTLNGFNAEADLAQLLKVDAFWPVYDGSIELLPPLFSHRKVAPPLSADQDVKTKHAVDAAEKVGAELEEEVGEEEVTATDILPSEEDEYTTETATTTGDTTVAEASMDTSTATSTSGQSSPHPPEEPEIDERENRLVLIKSKVQPVQLTTTTSATATTAADVANSSSSTDRFHYQHFVEDESSTTTATPEPSSSTPGDPIEQSDMPASDNDNLMTNTIGGRGDDDDDGGHKATSEIHVQQELRLINELVKGKQRQQHQPQKQQLEPTSTEITSALTSTSTEDATTTTTTTTAYTNWSKVMPQLGQSTSETAATTETVATSGQVNEISLTATSASTEVKHFSITNRSYRNSKIIREDRLTVEPEGIVESAASTESAGTAATTPNSSSNPDGYTPLWWLPSIGWRLDRHLDGNGEDQSLLLRFFSTFRGSNTAATTR
# B5: mats (protein)
# chain: MDFLFGSRSSKTFKPKKNIPEGTHQYDLMKHAAATLGSGNLRNAVALPDGEDLNEWVAVNTVDFFNQINMLYGTITEFCTEETCGIMSAGPKYEYHWADGLTVKKPIKCSAPKYIDYLMTWVQDQLDDETLFPSKIGVPFPKNFHSSAKTILKRLFRVYAHIYHQHFTEVVTLGEEAHLNTSFKHFIFFVQEFNLIERRELAPLQELIDKLTAKDERQI
# B6: me31B (protein)
# chain: MMTEKLNSGHTNLTSKGIINDLQIAGNTSDDMGWKSKLKLPPKDNRFKTTDVTDTRGNEFEEFCLKRELLMGIFEKGWERPSPIQEAAIPIALSGKDVLARAKNGTGKTGAYCIPVLEQIDPTKDYIQALVMVPTRELALQTSQICIELAKHLDIRVMVTTGGTILKDDILRIYQKVQLIIATPGRILDLMDKKVADMSHCRILVLDEADKLLSLDFQGMLDHVILKLPKDPQILLFSATFPLTVKNFMEKHLREPYEINLMEELTLKGVTQYYAFVQERQKVHCLNTLFSKLQINQSIIFCNSTQRVELLAKKITELGYCCYYIHAKMAQAHRNRVFHDFRQGLCRNLVCSDLFTRGIDVQAVNVVINFDFPRMAETYLHRIGRSGRFGHLGIAINLITYEDRFDLHRIEKELGTEIKPIPKVIDPALYVANVGASVGDTCNNSDLNNSANEEGNVSK
# B7: Fkbp39 (protein)
# chain: MSMFWGLNMKPERKYSQTIIKSFHISGVALDKGQEAKLYLAAEKQEYIVATVTKAIPQVALDLNFSKGDRIMFYTAGDASVSLLGYLHDIDSEDDEDDDQMTIENLLNSKAIKNSKKSEDDEDENESGEEDEEDTDDDSQIIEEYESFLENGEEEDDDDVDEDNEESGEEDEQDSDDSEAEEEQPKAKVAKLSPGASAKKSGKEQNGVAKKEEAKQQQKKKEKPEAKKEQPKAKEPAKQQPASKDPRTITGGVKIVDQVVGKGEEAKQGKRVSVYYIGRLQSNNKTFDSLLKGKPFKFALGGGEVIKGWDVGVAGMKVGGKRVITCPPHMAYGARGAPPKIGPNSTLVFEVELKAVH
# Experiments:
# Experiment in all cases: MAPPIT interaction score (arbitrary units); higher = stronger binary interaction signal, active = hit call of the paper;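 active = MAPPIT score above the 99th percentile of random reference set scores in the same batch; inactive = at or below it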
# Gem2 = settings: MAPPIT configuration: N-N; pair source set: Lit-BM-16
# Smn = settings: MAPPIT configuration: N-N; pair source set: screen_2
# Fer1HCH = settings: MAPPIT configuration: N-N; pair source set: Curagen_low_conf
# mino = settings: MAPPIT configuration: N-N; pair source set: Lit-BS-16
# Fkbp12 = settings: MAPPIT configuration: N-N; pair source set: DPIM
# GILT3 = settings: MAPPIT configuration: N-N; pair source set: Finley_Y2H
# FoxP = settings: MAPPIT configuration: N-N; pair source set: Curagen_high_conf
# GILT1 = settings: MAPPIT configuration: N-N; pair source set: Curagen_low_conf
# Mad1 = settings: MAPPIT configuration: N-N; pair source set: screen_1
# Fkbp39 = settings: pair source set: Lit-BM-16
# 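Also: HEK293T cells with Epo stimulation, STAT-responsive firefly luciferase reporter, fold induction versus unstimulated cells divided by the larger fold induction of two negative controls lacking either bait or prey.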
binder,measurement,setting,value
B1,MAPPIT interaction score,Gem2,6.28 (active)
same,MAPPIT interaction score,Smn,6.24 (active)
B2,MAPPIT interaction score,Fer1HCH,0.406 (inactive)
same,MAPPIT interaction score,mino,0.808 (inactive)
B3,MAPPIT interaction score,Fkbp12,-0.294 (inactive)
B4,MAPPIT interaction score,GILT3,-0.488 (inactive)
B5,MAPPIT interaction score,FoxP,1.25 (inactive)
B6,MAPPIT interaction score,GILT1,0.228 (inactive)
same,MAPPIT interaction score,Mad1,0.203 (inactive)
B7,MAPPIT interaction score,Fkbp39; MAPPIT configuration: N-C,3.82 (active)
same,MAPPIT interaction score,Fkbp39; MAPPIT configuration: N-N,2.59 ± 0.55

# Reference: the supplement of paper PMC10105736
